Several values for one entry are separate records, joined by “and”; a condition that tells them apart may be missing. Identical values can stand only once. Records with an inconclusive call do not appear. Some structures have more than one record in an assay (separate samples or runs), and their calls can disagree. Activity calls are given as the source filed them. Rule for the calls, unless noted: active = hit-call score of the fitted dose curve at least 0.9, where 1 is the maximum; inactive = score below 0.9.
What was measured:
[1] = BSK_LPS_PGE2: BioMAP Diversity Plus: LPS Assay for Prostaglandin E2 (PGE2) Biomarker Activity (AID 2283082); settings: primary human HUVEC with PBMC; actives raise or lower the signal;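 for AC50: secreted prostaglandin E2 measured by ELISA in LPS-stimulated co-culture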
Method in brief: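 LPS-activated HUVEC/PBMC co-culture; cmpd dosed, 24 h; PGE2 by ELISA; bidirectional fit vs DMSO; SRB (0.1%, TCA-fixed, 560 nm) in parallel plates for overt cytotox.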

[2] = read-out: Macrophage colony-stimulating factor (MCSF), CSF1 (gene 1435); assay: BSK_LPS_MCSF: BioMAP Diversity Plus: LPS Assay for Macrophage colony-stimulating factor (MCSF) Biomarker Activity (AID 2283083); settings: primary human HUVEC with PBMC; actives raise or lower the signal
Method in brief: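 Compound is added to a human vascular primary co-culture of umbilical vein endothelium and blood mononuclear cells. After 24 h, M-CSF is quantified by ELISA. Signal changes are fitted in both directions against DMSO.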

[3] = read-out: Tissue Factor, F3 (gene 2152); assay: BSK_LPS_TissueFactor: BioMAP Diversity Plus: LPS Assay for Tissue Factor Biomarker Activity (AID 2283084); settings: primary human HUVEC with PBMC; actives raise or lower the signal
Method in brief: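 In this co-culture system of umbilical vein endothelium with PBMC, stimulated with LPS, cell-surface CD142 is detected by ELISA at 24 h. Endpoint values derive from bidirectional fitting, DMSO serving as baseline.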

[4] = read-out: Tumor necrosis factor (Homo sapiens) (UniProt P01375); assay: BSK_LPS_TNFa: BioMAP Diversity Plus: LPS Assay for Tumour Necrosis Factor alpha (TNFa) Biomarker Activity (AID 2283085); settings: primary human HUVEC with PBMC; actives raise or lower the signal
Method in brief: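 Read-out is ELISA of TNFa in primary human endothelial cell–PBMC co-cultures at 24 h after compound. Activity in either direction was fitted against DMSO.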

[5] = read-out: Vascular cell adhesion molecule 1 (VCAM1), VCAM1 (gene 7412); assay: BSK_LPS_VCAM1: BioMAP Diversity Plus: LPS Assay for Vascular cell adhesion molecule 1 (VCAM1) Biomarker Activity (AID 2283086); settings: primary human HUVEC with PBMC; actives raise or lower the signal
Method in brief: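 HUVEC + PBMC co-culture, LPS system; compound 24 h; VCAM-1 by ELISA; bidirectional fit vs DMSO control; parallel SRB (0.1%, TCA-fixed, 560 nm) for cytotoxicity.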

[6] = read-out: CD38, CD38 (gene 952); assay: BSK_SAg_CD38: BioMAP Diversity Plus: SAg Assay for CD38 Biomarker Activity (AID 2283087); settings: primary human HUVEC with PBMC; actives raise or lower the signal
Method in brief: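 Human HUVEC plus PBMC co-culture stimulated with superantigen; CD38 measured by ELISA 24 h after chemical dosing. Fluorescence read-out, bidirectional fit against DMSO; cytotoxicity tracked in parallel by SRB and Alamar Blue.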

[7] = read-out: CD40, CD40 (gene 958); assay: BSK_SAg_CD40: BioMAP Diversity Plus: SAg Assay for CD40 Biomarker Activity (AID 2283088); settings: primary human HUVEC with PBMC; actives raise or lower the signal
Method in brief: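 Fluorescence ELISA read-out of CD40 from umbilical vein endothelium plus peripheral blood mononuclear cells, sampled 24 h after dosing. Values come from bidirectional curve fitting with DMSO as baseline.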

[8] = read-out: Monocyte Chemoattractant Protein-1 (MCP1), CCL2 (gene 6347); assay: BSK_SAg_MCP1: BioMAP Diversity Plus: SAg Assay for Monocyte Chemoattractant Protein-1 (MCP1) Biomarker Activity (AID 2283090); settings: primary human HUVEC with PBMC; actives raise or lower the signal
Method in brief: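 MCP-1 levels in the endothelial–PBMC SAg co-culture were quantified by ELISA at 24 h post-dosing; both increases and decreases versus DMSO scored. Cytotoxicity monitored by SRB total protein in parallel cultures.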

[9] = read-out: E-selectin (Homo sapiens) (UniProt P16581); assay: BSK_SAg_Eselectin: BioMAP Diversity Plus: SAg Assay for Eselectin Biomarker Activity (AID 2283091); settings: primary human HUVEC with PBMC; actives raise or lower the signal
Method in brief: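 Primary human endothelial cells and peripheral blood mononuclear cells were co-cultured and exposed to chemical for 24 hours. E-selectin levels were then quantified by ELISA, with bidirectional curve fitting normalised to DMSO controls.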

[10] = read-out: Monokine induced gamma interferon (MIG), CXCL9 (gene 4283); assay: BSK_SAg_MIG: BioMAP Diversity Plus: SAg Assay for Monokine induced gamma interferon (MIG) Biomarker Activity (AID 2283092); settings: primary human HUVEC with PBMC; actives raise or lower the signal
Method in brief: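 Values reflect bidirectional fitting of ELISA-measured MIG against DMSO vehicle, taken 24 h after dosing of a co-culture of human umbilical vein endothelial cells and peripheral blood mononuclear cells.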

[11] = BSK_SAg_PBMCCytotoxicity: PBMC Cytotoxicity Assessment in the BioMAP Diversity Plus: SAg Assay (AID 2283093); settings: primary human HUVEC with PBMC;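 note: PBMC viability measured as Alamar Blue reduction fluorescence at 546/580 nm; fitted both ways against DMSO so a hit may be loss or gain of signal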;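 for AC50: PBMC superantigen activated with SEB plus TSST-1 one hour after compound addition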
Method in brief: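 HUVEC/PBMC co-culture; PBMC exposed to chemical 1 h before SEB and TSST-1 activation (20 ng/mL each), incubated 90 h, then Alamar Blue 6 h, fluorescence 546/580 nm. Bidirectional fit versus DMSO baseline.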

[12] = read-out: Interleukin-8 (IL8), CXCL8 (gene 3576); assay: BSK_SAg_IL8: BioMAP Diversity Plus: SAg Assay for Interleukin-8 (IL8) Biomarker Activity (AID 2283094); settings: primary human HUVEC with PBMC; actives raise or lower the signal
Method in brief: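 ELISA read-out of IL-8 in a primary human vascular co-culture (umbilical vein endothelium plus PBMC), taken 24 h after compound addition. Values derive from bidirectional fits against DMSO negative controls.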

[13] = BSK_SAg_Proliferation: Cell Proliferation Assessment in the BioMAP Diversity Plus: SAg Assay (AID 2283095); settings: primary human HUVEC with PBMC;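 note: relative cell number as total protein by SRB absorbance in sub-confluent culture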
Method in brief: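 Cells (endothelium plus PBMC, human primary) were dosed with chemical, cultured 96 h, fixed in 10% TCA and stained with 0.1% SRB. Absorbance at 560 nm gave relative protein, fitted bidirectionally relative to DMSO.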

[14] = BSK_SAg_SRB: Viability Assessment in the BioMAP Diversity Plus: SAg Assay (AID 2283096); settings: primary human HUVEC with PBMC;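 note: cells read one day after compound addition; hits may be either gain or loss of signal compared with DMSO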
Method in brief: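 Human umbilical vein endothelial cells co-cultured with PBMC, read 24 h after compound dosing. Total protein measured by sulforhodamine B staining (0.1% SRB after 10% TCA fixation, absorbance 560 nm); bidirectional fit versus DMSO baseline.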

[15] = read-out: CD69, CD69 (gene 969); assay: BSK_SAg_CD69: BioMAP Diversity Plus: SAg Assay for CD69 Biomarker Activity (AID 2283089); settings: primary human HUVEC with PBMC; actives raise or lower the signal;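 note: cell surface CD69 protein quantified by ELISA with fluorescence detection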
Method in brief: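 Values derive from bidirectional fitting relative to DMSO vehicle. Cells: umbilical vein endothelium plus peripheral blood mononuclear cells, treated 24 h before fluorescent ELISA for CD69.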

[16] = target: human CYP2A6, CYP2A6 (gene 1548) (UniProt P11509); assay: NVS_ADME_hCYP2A6: NovaScreen (NVS) CYP450-related Enzyme Activity (ADME) Assay for human CYP2A6 (AID 2283099; active = hit-call score of the fitted dose curve at least 0.9, where 1 is the maximum)
Method in brief: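 Recombinant human CYP2A6 from insect cells was incubated with chemical for 0.5 h and activity read by fluorescence. Single-concentration duplicates at 10 uM preceded concentration-response testing to 20 uM, with activity referenced to acetonitrile.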

[17] = target: human CYP1A1, CYP1A1 (gene 1543) (UniProt P04798); assay: NVS_ADME_hCYP1A1: NovaScreen (NVS) CYP450-related Enzyme Activity (ADME) Assay for human CYP1A1 (AID 2283100; active = hit-call score of the fitted dose curve at least 0.9, where 1 is the maximum)
Method in brief: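 Compounds first went through duplicate single-concentration testing at 10 uM against purified CYP1A1. Those passing a threshold such as 30% inhibition entered singleton dose-response, highest concentration 20 uM. Signal was fluorescence measured after 1 hour.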

[18] = target: human CYP1A2, CYP1A2 (gene 1544) (UniProt P05177); assay: NVS_ADME_hCYP1A2: NovaScreen (NVS) CYP450-related Enzyme Activity (ADME) Assay for human CYP1A2 (AID 2283102; active = hit-call score of the fitted dose curve at least 0.9, where 1 is the maximum;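 note: fluorescence from turnover of a fluorogenic substrate by recombinant insect-cell CYP1A2; potency for inhibition since loss of fluorescence marks reduced CYP1A2 activity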)
Method in brief: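 Compounds were tested at 10 uM in duplicate against recombinant CYP1A2 produced in insect cells. Enzyme activity was measured by fluorescence 0.5 h after dosing, with loss of signal versus acetonitrile control. Active compounds were re-tested in concentration series.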

Measured: AC50

Chain of E-selectin (Homo sapiens) (P16581 whole entry, looked up): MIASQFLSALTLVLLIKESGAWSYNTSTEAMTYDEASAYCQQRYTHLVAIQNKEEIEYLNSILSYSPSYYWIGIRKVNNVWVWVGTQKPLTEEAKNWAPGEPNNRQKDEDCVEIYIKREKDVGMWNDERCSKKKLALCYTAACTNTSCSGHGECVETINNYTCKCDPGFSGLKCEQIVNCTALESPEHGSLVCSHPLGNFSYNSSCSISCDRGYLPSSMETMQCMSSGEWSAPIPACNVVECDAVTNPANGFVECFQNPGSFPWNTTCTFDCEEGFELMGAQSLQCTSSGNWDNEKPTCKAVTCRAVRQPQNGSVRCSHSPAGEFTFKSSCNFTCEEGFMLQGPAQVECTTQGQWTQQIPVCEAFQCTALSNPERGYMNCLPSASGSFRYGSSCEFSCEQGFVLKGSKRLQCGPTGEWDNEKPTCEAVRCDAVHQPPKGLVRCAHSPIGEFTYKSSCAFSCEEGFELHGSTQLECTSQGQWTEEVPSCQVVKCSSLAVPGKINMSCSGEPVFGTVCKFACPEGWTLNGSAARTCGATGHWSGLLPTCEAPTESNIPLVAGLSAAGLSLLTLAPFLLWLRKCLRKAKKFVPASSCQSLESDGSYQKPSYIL
Chain of Tumor necrosis factor (Homo sapiens) (P01375 whole entry, looked up): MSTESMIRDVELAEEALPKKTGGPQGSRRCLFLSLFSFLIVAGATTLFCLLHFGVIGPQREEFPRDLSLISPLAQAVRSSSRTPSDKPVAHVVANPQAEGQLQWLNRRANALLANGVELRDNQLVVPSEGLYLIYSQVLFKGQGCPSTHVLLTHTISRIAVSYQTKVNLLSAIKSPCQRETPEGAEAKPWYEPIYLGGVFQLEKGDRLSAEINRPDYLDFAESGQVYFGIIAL
Chain of human CYP1A1, CYP1A1 (gene 1543) (P04798 whole entry, looked up): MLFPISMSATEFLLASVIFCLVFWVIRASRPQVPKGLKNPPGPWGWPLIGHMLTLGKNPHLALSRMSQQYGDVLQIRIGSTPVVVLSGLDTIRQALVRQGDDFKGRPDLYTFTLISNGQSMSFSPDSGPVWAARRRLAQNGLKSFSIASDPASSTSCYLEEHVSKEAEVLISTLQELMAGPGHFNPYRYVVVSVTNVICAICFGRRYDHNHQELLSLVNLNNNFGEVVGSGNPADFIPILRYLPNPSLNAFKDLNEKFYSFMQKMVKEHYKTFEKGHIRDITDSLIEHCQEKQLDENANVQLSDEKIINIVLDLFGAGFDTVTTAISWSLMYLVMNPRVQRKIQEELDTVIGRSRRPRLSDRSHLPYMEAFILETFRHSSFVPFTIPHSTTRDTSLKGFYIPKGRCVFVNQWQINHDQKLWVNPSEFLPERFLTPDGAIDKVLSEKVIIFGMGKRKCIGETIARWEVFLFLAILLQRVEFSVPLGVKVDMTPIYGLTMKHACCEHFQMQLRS
Chain of human CYP1A2, CYP1A2 (gene 1544) (P05177 whole entry, looked up): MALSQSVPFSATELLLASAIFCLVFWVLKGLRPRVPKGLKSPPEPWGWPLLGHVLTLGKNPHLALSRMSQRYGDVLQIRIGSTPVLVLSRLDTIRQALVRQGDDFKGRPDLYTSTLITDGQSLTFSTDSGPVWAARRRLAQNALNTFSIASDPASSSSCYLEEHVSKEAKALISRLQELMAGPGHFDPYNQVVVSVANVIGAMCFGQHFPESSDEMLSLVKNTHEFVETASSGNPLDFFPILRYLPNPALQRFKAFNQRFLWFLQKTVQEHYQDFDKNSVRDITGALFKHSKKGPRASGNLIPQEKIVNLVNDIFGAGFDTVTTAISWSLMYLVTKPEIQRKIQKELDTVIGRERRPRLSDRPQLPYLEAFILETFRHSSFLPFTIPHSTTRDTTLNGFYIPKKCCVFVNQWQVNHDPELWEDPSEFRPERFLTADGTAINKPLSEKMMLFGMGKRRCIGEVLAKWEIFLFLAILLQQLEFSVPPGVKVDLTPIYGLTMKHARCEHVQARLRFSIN
Chain of human CYP2A6, CYP2A6 (gene 1548) (P11509 whole entry, looked up): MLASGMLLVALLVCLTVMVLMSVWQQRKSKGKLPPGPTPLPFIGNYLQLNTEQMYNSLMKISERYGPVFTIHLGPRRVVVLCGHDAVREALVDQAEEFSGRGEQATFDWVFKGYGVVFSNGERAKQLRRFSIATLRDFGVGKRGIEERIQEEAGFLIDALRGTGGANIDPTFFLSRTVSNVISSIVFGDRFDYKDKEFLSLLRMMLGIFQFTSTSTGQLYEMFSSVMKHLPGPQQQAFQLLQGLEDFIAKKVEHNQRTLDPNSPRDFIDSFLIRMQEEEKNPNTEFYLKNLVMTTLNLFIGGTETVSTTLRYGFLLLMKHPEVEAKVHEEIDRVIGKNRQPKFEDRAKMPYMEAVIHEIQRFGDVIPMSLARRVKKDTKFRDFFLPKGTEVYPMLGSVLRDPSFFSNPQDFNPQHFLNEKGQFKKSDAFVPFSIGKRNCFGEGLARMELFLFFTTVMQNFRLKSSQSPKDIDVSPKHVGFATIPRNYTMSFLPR

CCCCCCCCCCCCc1ccccc1S(=O)(=O)O
not listed: [15] | [16] | [17] | [18]
inactive: all other assays above

OCCC(F)(F)C(F)(F)C(F)(F)C(F)(F)C(F)(F)C(F)(F)C(F)(F)C(F)(F)F
active: [2] 43.2 µM and 5.95 µM | [3] 45.6 µM | [4] 47.6 µM | [5] 24.3 µM and 33.3 µM and 18.8 µM | [6] 29.1 µM and 27.8 µM | [7] 29.1 µM and 23.8 µM | [8] 43 µM and 23.1 µM | [9] 39.2 µM and 31.9 µM | [10] 46.3 µM and 43.8 µM | [11] 23.4 µM and 10 µM and 10.8 µM | [12] 41.5 µM and 24.6 µM | [13] 20 µM and 14.1 µM and 10.9 µM | [14] 17.2 µM and 21.1 µM
inactive: [1] | [2] | [3] | [4] | [6] | [7] | [8] | [9] | [10] | [12] | [14]

FC(F)(I)C(F)(F)C(F)(F)C(F)(F)C(F)(F)C(F)(F)I
inactive: [1] | [12]
active: [1] 7.63 µM and 7.34 µM and 7.24 µM | [4] 20.2 µM [middle of 5 runs] | [10] 54.9 µM [middle of 5 runs] | [12] 9.66 µM and 45 µM and 41.6 µM | [14] 28.1 µM [middle of 5 runs]

CCN(CC)CCNc1ccc(CNC=O)c2sc3ccc(OC)cc3c(=O)c12
active: [1] 4.06 µM | [2] 20 µM | [3] 25.5 µM | [4] 17.8 µM | [5] 14.4 µM | [6] 26.7 µM | [7] 27 µM | [15] 24.9 µM | [8] 20 µM | [9] 20 µM | [10] 36.4 µM | [11] 12.9 µM | [12] 20 µM | [13] 7.57 µM | [14] 17.8 µM | [17] 6.62 µM | [18] 7.1 µM
inactive: [16]

CC(C)(C)c1ccc(O)c(C(C)(C)C)c1
active: [1] 16.9 µM | [2] 13.4 µM | [3] 20 µM | [4] 13.2 µM | [5] 19.4 µM | [6] 14.5 µM | [7] 20 µM | [15] 24.8 µM | [8] 23.6 µM | [9] 11.9 µM | [10] 28.7 µM | [11] 12.9 µM | [12] 20 µM | [13] 10.8 µM | [14] 16.6 µM
